Measurements published in PubChem BioAssay (NCATS).
Results filed as inconclusive are left out. Calls of active or inactive are those of the source. The call rests on the fitted dose curve; in most records, active means well fitted inhibition curve with a large enough effect; inconclusive means small, poorly fitted or top-dose-only effect; inactive means flat fitted curve, though single readings scatter. Where a SMILES comes first, the peptide text is derived from it. Bridges are numbered along the chain shown (N, C = ends). [ ]: non-standard residue; d: D form. The star is where a group is joined. X1 = CC[C@@H](C)[C@@H](N)C1=N[C@H](C(=O)*)CS1; d(aIle) = CC[C@H](C)[C@@H](N)C(=O)O; dOrn = NCCC[C@@H](N)C(=O)O

Legend:
[1] = Drug repurposing screens with cells derived from glioblastoma tumor samples (AID 1345199); details: GBM patient neurospheres viability, ATP luminescence, 48 h; further: nearly all actives have a fitted effect of over 40% in size
Outline: (§1)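 Four patient lines of CD133+ GBM neurospheres were screened at several concentrations; hits were retested in those lines plus three slower-growing GBM lines, using 48-hour treatment and ATP-based viability.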

astro = control astrocytes; experiment: as above; details: viability, ATP luminescence, 48 h; series mostly up to 45.9 µM
Outline: as §1

[2] = at 45.9 µM (top of the series), tumour line B
[3] = at 45.9 µM (top of the series), tumour line D
[4] = at 46 µM (top of the series), tumour line A
[5] = at 46.1 µM (top of the series), tumour line C
[6] = at 20 µM (top of the series), tumour line C
[7] = at 21.2 µM (top of the series), tumour line B
[8] = at 21.2 µM (top of the series), tumour line D
[9] = at 21.3 µM (top of the series), tumour line A
On the % scale 0 is the no-effect control and ±100 the full control effect; potency means the concentration at half of the fitted maximal effect.

OC[C@@H](O)C(O)[C@H](O)CO
inactive: activity, negative = cell killing [1, 2] -10.5% | activity, negative = cell killing [1, 3] -11.3% | activity, negative = cell killing [1, 4] -25% | activity, negative = cell killing [1, 5] 11.8% | Potency (astro)

CCc1ncnc2cc(OC)c(OC)cc12
inactive: activity, negative = cell killing [1, 2] -18.2% | activity, negative = cell killing [1, 3] -1.42% | activity, negative = cell killing [1, 5] -14.3%

CC(O)CN(C)C (centres undefined)
inactive: activity, negative = cell killing [1, 2] -7.97% | activity, negative = cell killing [1, 3] -11.2% | activity, negative = cell killing [1, 5] -3.25%

CCC(C)[C@@H](N)C(=O)O (some centres undefined)
inactive: activity, negative = cell killing [1, 2] -9.25% | activity, negative = cell killing [1, 3] -6.09% | activity, negative = cell killing [1, 4] -16.7% | activity, negative = cell killing [1, 5] 10.2%

CC/C(=C(/CC)c1ccc(OP(=O)(O)O)cc1)c1ccc(OP(=O)(O)O)cc1
inactive: activity, negative = cell killing [1, 2] -16% | activity, negative = cell killing [1, 3] -11.4% | activity, negative = cell killing [1, 4] -22.6% | activity, negative = cell killing [1, 5] -17.3% | Potency (astro)

C[C@]12CC[C@@H]3c4ccc(O)cc4CC[C@H]3[C@@H]1CC[C@@H]2OP(=O)(O)O
inactive: activity, negative = cell killing [1, 2] -7.23% | activity, negative = cell killing [1, 3] -13% | activity, negative = cell killing [1, 4] -23.9% | activity, negative = cell killing [1, 5] 22.6%

FC(F)(F)C(F)(F)C(F)(F)C(F)(F)C(F)(F)F
inactive: activity, negative = cell killing [1, 2] 3% | activity, negative = cell killing [1, 3] -24.7% | activity, negative = cell killing [1, 4] -8.67% | activity, negative = cell killing [1, 5] -13.9%

C[C@@H]1NC(=O)[C@@H](N)CNC(=O)[C@H](C2CCNC(N)=N2)NC(=O)/C(=C/NC(N)=O)NC(=O)[C@H](CNC(=O)C[C@@H](N)CCCN)NC1=O (some centres undefined)
inactive: activity, negative = cell killing [1, 6] 24.6% | activity, negative = cell killing [1, 7] -11.2% | activity, negative = cell killing [1, 8] -13.8% | activity, negative = cell killing [1, 2] -12.9% | activity, negative = cell killing [1, 3] -1.47% | activity, negative = cell killing [1, 5] -18.8% | Potency (astro)

O=C(O)CCC/C=C\C[C@@H]1[C@@H](/C=C/[C@@H](O)COc2cccc(C(F)(F)F)c2)[C@H](O)C[C@@H]1O
inactive: activity, negative = cell killing [1, 2] -0.927% | activity, negative = cell killing [1, 3] 2.71% | activity, negative = cell killing [1, 4] -17.8% | activity, negative = cell killing [1, 5] 3.43%

CO/N=C(\C(=O)N[C@@H]1C(=O)N2C(C(=O)O)=C(C[N+]3(C)CCCC3)CS[C@H]12)c1csc(N)n1
inactive: activity, negative = cell killing [1, 2] -2.14% | activity, negative = cell killing [1, 3] 5.4% | activity, negative = cell killing [1, 4] -4.98% | activity, negative = cell killing [1, 5] -21.1%

COc1ccc(C(=O)CCC(=O)O)c2ccccc12
inactive: activity, negative = cell killing [1, 2] 0.841% | activity, negative = cell killing [1, 3] 1.24% | activity, negative = cell killing [1, 4] -50.8% | activity, negative = cell killing [1, 5] -26.3%

O=C1CCC(=O)N1CO
inactive: activity, negative = cell killing [1, 2] -0.626% | activity, negative = cell killing [1, 3] -0.644% | activity, negative = cell killing [1, 4] -17% | activity, negative = cell killing [1, 5] -0.827% | Potency (astro)

CCOc1ccc(NC(=S)Nc2ccc(OCC)cc2)cc1
inactive: activity, negative = cell killing [1, 2] -13.1% | activity, negative = cell killing [1, 3] -11.1% | activity, negative = cell killing [1, 5] -27.8%

CCOC(=O)[C@@H](N)CS
inactive: activity, negative = cell killing [1, 2] -8.18% | activity, negative = cell killing [1, 3] -11.2% | activity, negative = cell killing [1, 4] -24.4% | activity, negative = cell killing [1, 5] 1.04%

COc1ccc([C@@H]2CC(=O)c3c(O)cc(O[C@@H]4O[C@H](CO[C@@H]5O[C@@H](C)[C@H](O)[C@@H](O)[C@H]5O)[C@@H](O)[C@H](O)[C@H]4O)cc3O2)cc1O
inactive: activity, negative = cell killing [1, 6] -7.12% | activity, negative = cell killing [1, 7] -4.88% | activity, negative = cell killing [1, 8] -12.7% | activity, negative = cell killing [1, 9] -11.4%

CCC(Cc1c(I)cc(I)c(O)c1I)C(=O)O (centres undefined)
inactive: activity, negative = cell killing [1, 2] -7.21% | activity, negative = cell killing [1, 3] -2.81% | activity, negative = cell killing [1, 4] -17.6%

CCCC(=O)O
inactive: activity, negative = cell killing [1, 2] -1.41% | activity, negative = cell killing [1, 3] -13.2% | activity, negative = cell killing [1, 4] -10.6% | activity, negative = cell killing [1, 5] -26.8%

CCCCC(O)c1ccccc1 (centres undefined)
inactive: activity, negative = cell killing [1, 2] -4.84% | activity, negative = cell killing [1, 3] -15% | activity, negative = cell killing [1, 4] -44.5% | activity, negative = cell killing [1, 5] 0.769%

CCCCC[C@H](O)/C=C/[C@@H]1[C@H]2C/C(=C/CCCC(=O)O)O[C@H]2C[C@H]1O
inactive: activity, negative = cell killing [1, 2] -2.96% | activity, negative = cell killing [1, 3] 0.816% | activity, negative = cell killing [1, 4] -14.4% | activity, negative = cell killing [1, 5] -18.7%

CC[C@@H](C)[C@@H](N)C1=N[C@H](C(=O)N[C@@H](CC(C)C)C(=O)N[C@@H](CCC(=O)O)C(=O)N[C@@H](C(=O)N[C@@H]2CCCCNC(=O)[C@@H](CC(N)=O)NC(=O)[C@@H](CC(=O)O)NC(=O)[C@@H](Cc3cnc[nH]3)NC(=O)[C@@H](Cc3ccccc3)NC(=O)[C@@H]([C@H](C)CC)NC(=O)[C@@H](CCCN)NC2=O)[C@@H](C)CC)CS1 (X1-LE[d(aIle)][dK][dOrn][dI][dF][dH][dD][dN]; lactam 4-C)
inactive: activity, negative = cell killing [1, 6] 4.06% | activity, negative = cell killing [1, 7] -2.34% | activity, negative = cell killing [1, 8] -0.888% | activity, negative = cell killing [1, 9] -20.3% | activity, negative = cell killing [1, 2] -12.2% | activity, negative = cell killing [1, 3] -10.9% | activity, negative = cell killing [1, 4] -25% | activity, negative = cell killing [1, 5] 23.1% | Potency (astro)

COc1ccc2c(=O)c(C)c(-c3ccccc3)oc2c1CN(C)C
active: Potency ([1]; tumour line A) 20 µM
inactive: activity, negative = cell killing [1, 2] -11.5% | activity, negative = cell killing [1, 3] -20.7% | activity, negative = cell killing [1, 5] -17.7%

c1ccc2cc(C3=NCCN3)ccc2c1
inactive: activity, negative = cell killing [1, 2] -16.9% | activity, negative = cell killing [1, 3] -20.8% | activity, negative = cell killing [1, 5] -24%
active: Potency ([1]; tumour line A) 11.2 µM

CC(C)[C@H](N)C(=O)OCC(CO)OCn1cnc2c(=O)[nH]c(N)nc21 (some centres undefined)
inactive: activity, negative = cell killing [1, 2] -16.2% | activity, negative = cell killing [1, 3] -11.6% | activity, negative = cell killing [1, 4] -27% | activity, negative = cell killing [1, 5] -25.2%

CC(C)(CO)[C@@H](O)C(=O)NCCCC(=O)O
inactive: activity, negative = cell killing [1, 2] 2.97% | activity, negative = cell killing [1, 3] -4.32% | activity, negative = cell killing [1, 4] -3.96% | activity, negative = cell killing [1, 5] -7.77%

CCCCC(=O)O[C@H]1CC[C@H]2[C@@H]3CCc4cc(O)ccc4[C@H]3CC[C@]12C
active: Potency ([1]; tumour line A) 28.2 µM | Potency ([1]; tumour line D) 11.2 µM
inactive: activity, negative = cell killing [1, 2] -20.6% | activity, negative = cell killing [1, 5] 8.7%

COc1ccc2c(c1)N(C[C@H](C)CN(C)C)c1ccccc1S2
inactive: activity, negative = cell killing [1, 6] 13%
active: Potency ([1]; tumour line A) 4.47 µM | Potency ([1]; tumour line D) 12.6 µM

CCCCC[C@H](O)/C=C/[C@H]1[C@H](O)CC(=O)[C@@H]1CCCCCCC(=O)O
active: Potency ([1]; tumour line A) 11.2 µM
inactive: activity, negative = cell killing [1, 6] 1.46% | activity, negative = cell killing [1, 7] -10.6% | activity, negative = cell killing [1, 8] -20.2%
